High-throughput results as filed in PubChem.
Most compounds without a hit are left out; they make up all but 10% or so of the library.
HP1b binding inh: HTS for Inhibitors of HP1-beta Chromodomain Interactions with Methylated Histone Tails | Chromobox protein homolog 1 (Homo sapiens), P83916 | AlphaScreen HP1-beta / biotin-H3K9me3 peptide binding | Potency, µM (top dose mostly 114 µM), for inactives: at the highest dose activity change, negative = inhibition, usual class: inhibitors | hit rate 0.56% among 390,000; further: potency means the concentration at half of the fitted maximal effect; nearly all actives have a fitted effect of over 70% in size
Target sequence (P83916 whole entry, looked up): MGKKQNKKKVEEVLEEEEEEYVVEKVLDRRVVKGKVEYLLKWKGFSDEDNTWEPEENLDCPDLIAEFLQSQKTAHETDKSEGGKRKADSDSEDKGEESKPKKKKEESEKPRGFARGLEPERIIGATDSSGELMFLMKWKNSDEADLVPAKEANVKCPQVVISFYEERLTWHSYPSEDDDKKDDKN
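AlphaScreen: HP1-beta (50 nM) preformed 30 min with biotin-H3(1-18)K9me3 peptide (50 nM) in PBS pH 7.4, 0.01% Tween-20. Compound added for 30 min at RT, then streptavidin donor/nickel chelate acceptor beads (10 ug/mL) for 30 min.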
BAZ2B inh: qHTS Assay for Inhibitors of BAZ2B; Bromodomain adjacent to zinc finger domain protein 2B (Homo sapiens), Q9UIF8; AlphaScreen BAZ2B-H3K14Ac peptide displacement; Potency, µM (highest dose often 114 µM), for the others: top-dose activity change, negative = inhibition, usual class: inhibitors; hit rate 4.4% among 360,000; further: potency means the concentration at half of the fitted maximal effect; on the % scale 0 is the no-effect control and ±100 the full control effect; nearly all actives have a fitted effect of over 60% in size
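BAZ2B (50 nM) with biotin-H3(5-23)K14Ac peptide (50 nM) in PBS pH 7.4, 0.01% Tween-20, preformed 30 min, then compound 30 min at room temperature; top concentration 110uM. AlphaScreen streptavidin donor/nickel chelate acceptor beads (10 ug/mL final), 20 min dark, signal read.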
JMJD2A Tudor inh: qHTS Assay for Inhibitors of JMJD2A-Tudor Domain; Lysine-specific demethylase 4A (Homo sapiens), O75164; AlphaScreen JMJD2A-Tudor / H3K4me3 peptide binding; Potency, µM (titrated, usually from 114 µM), for inactives: top-dose activity change, negative = inhibition, usual class: inhibitors; hit rate 4.4% among 390,000; AID 504339, 2011; further: potency means the concentration at half of the fitted maximal effect; on the % scale 0 is the no-effect control and ±100 the full control effect; nearly all actives have a fitted effect of over 50% in size
G9a inh: qHTS Assay for Inhibitors of Histone Lysine Methyltransferase G9a; G9a H3K9 monomethylation, AlphaScreen, 2 h; Potency, µM (titrated, usually from 102 µM), for the others: at the highest dose activity, negative = inhibition, most hits filed as inhibitors; hit rate 8.8% among 350,000; further: potency means the concentration at half of the fitted maximal effect; on the % scale 0 is the no-effect control and ±100 the full control effect; nearly all actives have a fitted effect of over 75% in size
Target sequence (Q96KQ7 913-1193 limits assumed): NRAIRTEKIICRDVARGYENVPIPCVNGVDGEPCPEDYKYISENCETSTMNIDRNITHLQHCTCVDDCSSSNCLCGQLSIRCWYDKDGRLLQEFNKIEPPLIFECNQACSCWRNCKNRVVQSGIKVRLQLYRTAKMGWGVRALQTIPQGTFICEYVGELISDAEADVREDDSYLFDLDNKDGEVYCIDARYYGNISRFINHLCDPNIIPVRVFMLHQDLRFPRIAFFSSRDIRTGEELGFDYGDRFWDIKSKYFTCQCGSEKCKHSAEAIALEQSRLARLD
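Readings reflect AlphaScreen signal from monomethyl-H3K9 antibody detection. HMT at 20 nM; substrate b-H3K9 500 nM; cofactor SAM 20 uM; 2 h RT reaction; compounds tested as titrations in qHTS with 15 min preincubation.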
Six1-Eya2 inh: qHTS Assay for Inhibitors of the Six1/Eya2 Interaction; Homeobox protein SIX1 (Homo sapiens) + Protein phosphatase EYA2 (Homo sapiens), …; hit rate 0.56% among 360,000; activity change, % (test concentration not listed); AlphaScreen GST-Six1/His-Eya2 binding, biochemical; hits give low values; in the data active means activity change below about -65%; inconclusive means mostly about -30% to -63%; further: on the % scale 0 is the no-effect control and ±100 the full control effect
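Homogeneous AlphaScreen proximity assay pairing GST-Six1 with His-tagged Eya2 (added as 5X mix: 250 nM and 500 nM) in 50 mM Tris pH 8.0, 300 mM NaCl, 1 mM TCEP. Glutathione donor and nickel acceptor beads; 1 h, 37 °C, dark.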
CtBP-E1A blk: qHTS Assay for Inhibitors of the CtBP/E1A Interaction; AlphaScreen GST-E1A/His-CtBP binding, 1536-well; hits give low values; activity change, % (concentration not given with the values); hit rate 0.49% among 340,000; in the data active means activity change below about -65%; inconclusive means mostly about -30% to -63%; further: on the % scale 0 is the no-effect control and ±100 the full control effect
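AlphaScreen with 125 nM GST-E1A and 125 nM His-CtBP (5X stocks) in Tris pH 8.0, 300 mM NaCl, BSA, Tween 20, TCEP. Compounds preincubated 2 h at 37 deg C, then glutathione donor/nickel acceptor beads added for 1 h at 37 deg C in dark.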
Active calls of the source: *; u = inconclusive; x = no result shown; [ ] = another dose, or the depositor's remark. Unless noted, the call rests on the fitted dose curve; in most records, active means well fitted inhibition curve with a large enough effect; inconclusive means small, poorly fitted or top-dose-only effect; inactive means no such curve, though single readings can be large or run the other way.

SMILES | HP1b binding inh | BAZ2B inh | JMJD2A Tudor inh | G9a inh | Six1-Eya2 inh | CtBP-E1A blk
O=C(/C=C/c1ccc2ccccc2n1)c1cc(Br)ccc1O | 0% | 56µM* | u | 10µM* | -7 | -5
C=CCNC(=O)CC1C(=O)NCCN1Cc1ccc(-c2ccccc2)cc1 (centres undefined) | 46% | -26% | -25% | 56µM* | -6 | x
Cc1noc(-c2ccccc2OCC(=O)Nc2ccccc2[N+](=O)[O-])n1 | 34% | -24% | -25% | u | x | x
CCOC(=O)C1CCCN(C(=O)c2ccc(CS(=O)(=O)c3ccc(C)cc3)o2)C1 (centres undefined) | 20% | u | u | 50µM* | 0 | 0
COc1ccc([C@H]2C=C(C(=O)O)O[C@@H](OCCCCO)C2)cc1 | 35% | u | 56µM* | -8%[12.7 µM] | -11 | -18
Cc1cccc(-n2c(-c3ccccc3)cn3c4c(=O)[nH]c(=O)n(C)c4nc23)c1 | 63% | 32% | -23% | 34%[59 µM] | x | x
CCCCCCCCN1C(=O)[C@H](CC(=O)NCc2ccc(C)o2)C[C@@]2(C(=O)OC)CCCCC=C12 | x | x | x | x | 8 | 21
COc1ccc(CC(CC(=O)O)C(=O)Nc2ccc(Cl)c(Cl)c2)cc1 (centres undefined) | 1% | 3% | 8.9µM* | 6% | -17 | -1
O=C(NCCNC(=O)c1cccnc1)c1ccc(Br)cc1 | 40% | 1% | -5% | 68% | 9 | 9
CCCc1c(C(=O)Nc2ccc(C(F)(F)F)cc2)cnn1-c1ccccc1 | 43% | 2% | -6% | 33% | 7 | 10
O=C(Nc1ccccc1C(F)(F)F)c1ccc2oc(=O)c(S(=O)(=O)c3ccc(F)cc3)cc2c1 | 12% | -4% | -5% | 5%[59 µM] | x | x
CCOC(=O)N1CCC(N2C(=O)c3ccccc3C2Nc2ccc3c(c2)OCCO3)CC1 (centres undefined) | -6% | u | u | 50µM* | -6 | -5
CCN1c2ccccc2N(C)C1(C)c1ccccc1 (centres undefined) | 32µM* | 28µM* | 8.9µM* | 2.5µM* | u | -26
Cc1ccc(S(=O)(=O)N2CCCCC2)cc1NC(=O)CSc1nc(N)cc(=O)[nH]1 | 14% | x | -24% | x | 1 | x
COc1cccc(CNc2nc3cc(-c4cccc(C(F)(F)F)c4)sc3c(=O)n2C)c1 | x | x | x | x | 4 | 2
COc1ccc(Nc2nnc(SC(C(=O)Nc3ccc(OC)c(Cl)c3)c3ccccc3)s2)cc1 (centres undefined) | 1% | -14% | -18% | 20µM* | u | 5
Cc1cc(Br)ccc1OCCCCN1CCCCC1 | u | 50µM* | 1.6µM* | u | -6 | 1
CC(C)(C)c1ccc(-c2n[nH]c(=S)n2CC2CCCO2)cc1 (centres undefined) | 0% | -19% | 32µM* | 7.9µM* | -6 | 2
O=C(Nc1ccccc1Br)c1cc(=O)c2ccccc2o1 | 21% | 6% | 8% | u | -1 | 1
O=C(NC(=S)NNC(=O)c1cccs1)c1ccco1 | 33% | 79%[57.1 µM] | 2% | u | 1 | -4
c1ccc(N/N=C(\Cc2nc3ccccc3[nH]2)c2ccccc2)cc1 | -18% | u | u | 1.4µM* | -11 | -13
COc1ccc(C(NC(C)=O)c2ccc3cccnc3c2O)c(OC)c1 (centres undefined) | 26% | 28µM* | 79µM* | 44%[59 µM] | u | u
c1ccc(CN2CCN(CCCNc3ccc4nnc(-c5ccccc5)n4n3)CC2)cc1 | 10% | 0% | u | -16% | -69* | -27
COc1cc2c(cc1OC)CN(c1nc(-c3cccnc3)nc3ccccc13)CC2 | -19% | 40µM* | u | 50µM* | u | u
Nc1nc(NC(=O)Cc2ccccc2)nn1-c1ccccc1 | 60% | 32µM* | u | 0%[12.7 µM] | -10 | -9
